Test results published in PubChem BioAssay AID1851 (National Center for Advancing Translational Sciences (NCATS), 2009).
The campaign covered roughly 16,000 compounds. About 2,600 (16%) were called active. Another 20% or so got no clear call; they are omitted. Calls come from the whole dose curve; as a rule, active = well fitted curve in the direction sought with a large enough effect; inconclusive = small, poorly fitted or top-dose-only effect, or effect the other way; inactive = no such curve, though single readings can be large or run the other way. The list is a sample of the results.

These compounds were tested against Cytochrome P450 2D6 (Homo sapiens) (UniProt P10635) (assay: Cytochrome panel assay with activity outcomes). Details: recombinant CYP, pro-luciferin dealkylation, luminescence, p450-cyp2d6; series mostly up to 57.1 µM; activity, negative = inhibition: at the top concentration.
Experimental: The P450 gene superfamily is involved in the metabolism and clearance of xenobiotics. This assay used various human CYP P450 isozymes to measure the dealkylation of various pro-luciferin substrates to luciferin. The luciferin is then measured by luminescence after the addition of a luciferase detection reagent. Pro-luciferin substrate concentration in the assay was equal to its KM for its CYP P450 isozyme. Inhibitors and some substrates limit the production of luciferin, and decrease measured luminescence.
NCGC Assay Protocol Summary:
1, Reagent, 2 uL, Isozyme and Pro-Luciferin
2, Library compounds, 23 nl, 40 uM to 0.24 nM dilution series
3, Controls, 23 nl, Isozyme specific inhibitor
4, Reagent, 2 uL, NADPH regeneration solution
5, Incubation time, 60 min, Isozyme specific temperature
6, Reagent, 4ul, Detection reagent
7, Incubation time, 20 min, Isozyme specific temperature
8, Detection, 1 sec, ViewLux luminescent read
The luciferase-based P450-GloTM Screening Systems were obtained from Promega (Madison, WI) for CYP 1A2 (V9770), CYP 2C9 (V9790), CYP2 C19 (V9880), CYP 2D6 (V9890), and CYP 3A4 Luciferin-PPXE (V9910) and were adapted for 1,536-well microplates and an automated protocol. The control compounds furafylline for 1A2 (F124), sulfaphenazole for CYP 2C9 (S0758), ketoconazole for CYP 2C19 (K1003), quinidine for 2D6 (Q3625), and ketoconazole for 3A4 (K1003) were purchased from Sigma Aldrich (St. Louis, MO). Recombinant P450 enzymes were obtained from baculovirus constructs expressed in insect cells (BD/Gentest).
Medium-binding white solid Kalypsys plates used. Mixtures kept on ice. 1A2: 10 nM 1A2, 100 uM Luc-ME, 100 mM KPO4; 2C9: 10 nM 2C9, 100 uM Luc-H, 25 mM KPO4; 2C19: 5 nM 2C19, 10 uM Luc-H EGE, 50 mM KPO4; 2D6: 5 nM 2D6, 30 uM Luc-ME EGE, 100 mM KPO4; 3A4: 10 nM, 25 uM Luc-PPXE. All amounts are reflected in their final concentration, working concentration is 2x.
NADPH regeneration solution: 1.3 mM NADP+, 3.3 mM glucose-6-phosphate, 3.3 mM MgCl2, 0.4 U/mL glucose-6-phosphate dehydrogenase for all isozymes, 200 mM KPO4 for 3A4. Mixture prepared at RT but kept on ice during automated run.
RT incubation in auxilliary plate hotel for 1A2, 2D6, and 3A4; 37C for 2C9 and 2C19.
Keywords: P450, CYP1A2, CYP2C19, CYP2C9, CYP2D6, CYP3A4, Luciferase, MLSMR, MLSCN, NIH Roadmap, qHTS, NCGC
% is set by controls: 0 for no effect and ±100 for the full control effect.

Chain of Cytochrome P450 2D6 (Homo sapiens) (P10635 whole entry, looked up): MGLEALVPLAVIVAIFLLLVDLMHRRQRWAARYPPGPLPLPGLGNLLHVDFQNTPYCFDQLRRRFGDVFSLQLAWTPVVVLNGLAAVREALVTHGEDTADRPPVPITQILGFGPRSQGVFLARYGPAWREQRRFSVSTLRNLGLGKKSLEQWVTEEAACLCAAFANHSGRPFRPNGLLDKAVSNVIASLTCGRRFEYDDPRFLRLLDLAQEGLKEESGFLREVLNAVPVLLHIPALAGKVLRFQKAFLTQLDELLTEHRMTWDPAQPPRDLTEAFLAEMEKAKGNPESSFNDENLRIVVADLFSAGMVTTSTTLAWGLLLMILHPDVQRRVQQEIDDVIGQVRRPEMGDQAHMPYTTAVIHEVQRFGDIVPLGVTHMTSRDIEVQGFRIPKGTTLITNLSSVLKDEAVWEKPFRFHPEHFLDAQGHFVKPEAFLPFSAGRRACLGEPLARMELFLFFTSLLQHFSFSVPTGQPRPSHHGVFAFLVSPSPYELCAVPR

Structure (SMILES)	activity, negative = inhibition	AC50
CCCc1nnc(NC(=O)Cn2cnc3ccccc3c2=O)s1	11.7% (inactive)	
Cn1c(=O)c2[nH]c(-c3ccc(S(=O)(=O)O)cc3)nc2n(C)c1=O	-1.78% (inactive)	
CCc1cc2c(nc1CC)CCN(CC/C(C)=N/OCC[C@@H]1C=C[C@H](OC(C)=O)[C@H](COC(C)=O)O1)C2	-5.93% [at 11.4 µM] (inactive)	
O=C(Nc1ccccc1)/C(=C\c1ccc2c(c1)OCO2)NC(=O)c1ccco1		15.8 µM (active)
COc1ccc(CCn2c(=N)c(C(=O)NCc3ccco3)cc3c(=O)n4ccccc4nc32)cc1		1.12 µM (active)
CC(C)CC(=O)Nc1ccccc1-c1nnn(CC(=O)N2CCc3ccccc3C2)n1	-23.8% (inactive)	
Cc1cccc(NC(=O)CC2Nc3cccc4cccc(c34)NC2=O)c1 (stereo unspecified)		14.1 µM (active)
COc1ccc(/C=N/NC(=S)NC2CCS(=O)(=O)C2)cc1OC (stereo unspecified)	-4.59% (inactive)	
Cc1c(C(c2cccc([N+](=O)[O-])c2O)c2c(C)n(C)n(-c3ccccc3)c2=O)c(=O)n(-c2ccccc2)n1C	17% (inactive)	
Cc1noc(C)c1C(=O)N1CCC[C@@]2(CCN(c3ncccn3)C2)C1	-8.25% (inactive)	
CN(C)c1ccc(-c2nc(N(C)Cc3ccco3)c3ccccc3n2)cc1		12.6 µM (active)
Cc1ccc(/C=C/C(=O)NC(=S)Nc2ccccc2C(=O)NC2CCCCC2)cc1	-17.6% (inactive)	
Cc1ccc(C(=O)COC(=O)c2ccccc2N2C(=O)C3C4CCC(C4)C3C2=O)cc1C (stereo unspecified)	-11.3% (inactive)	
Cn1c(=O)oc2cc(S(=O)(=O)NCCC(=O)N3CC=C(c4ccccc4)CC3)ccc21	-29.6% (inactive)	
COC(=O)C1=C(C)NC(C)=C(C(=O)OC(C)C)C1c1cccc2nonc12 (stereo unspecified)	-6.81% (inactive)	
COc1cc(N)c(Cl)cc1C(=O)NC1CCN(Cc2ccccc2)CC1		0.0126 µM (active)
Cc1ccccc1OCC(=O)OC1CCN(C)CC1	-4.3% (inactive)	
NC[C@H]1O[C@H](n2cnc3c(N)ncnc32)C[C@@H]1O	8.01% [at 11.4 µM] (inactive)	
O=c1c(-c2ccc(F)c(F)c2)nc2cncnc2n1Cc1ccccc1Cl	-12.1% (inactive)	
CN(Cc1ccco1)c1cc(-c2cccc(C#N)c2)ncn1	-4.8% (inactive)	
CC(C)Oc1ccc(C2CC(=O)NC3=C2C(=O)CCC3)cc1 (stereo unspecified)	-8.75% (inactive)	
COc1cc(C(=O)OCC(=O)Nc2cc(C)on2)cc(OC)c1OC	-10.6% (inactive)	

Structure (SMILES)	activity, negative = inhibition	AC50
Oc1c(Br)cc(CN(Cc2cc(Br)c(O)c(Br)c2)C2CCCCC2)cc1Br		2.51 µM (active)
Cc1c(NC(=O)NC(C)N2C(=O)C3C4C=CC(C4)C3C2=O)c(=O)n(-c2ccccc2)n1C (stereo unspecified)	2.58% (inactive)	
COc1ccc(CNC(=O)CN(CC2CCCO2)C(=O)CNS(=O)(=O)c2ccccc2)cc1 (stereo unspecified)	-2.1% (inactive)	
Cc1ccc(CS(=O)(=O)CCC(=O)NCCCOC(C)C)cc1	10.1% (inactive)	
CCOc1ccc(-c2nnc3ccc(SC)nn23)cc1	-16.4% (inactive)	
O=C(c1cnccn1)N1CCC2(CC1)CN(Cc1cc(C(F)(F)F)cc(C(F)(F)F)c1)C2		0.398 µM (active)
COc1ccc(CNc2ncnc3ccc(-c4ccccc4OC)cc23)c(OC)c1	-15.8% (inactive)	
C/C(=N\N1CCN(C2c3ccccc3-c3ccccc32)CC1)c1ccncc1		0.178 µM (active)
CN(C)c1ncc2nc(-c3ccccc3)c(=O)n(Cc3ccc(F)cc3)c2n1	-8.66% (inactive)	
O=C(O)CC1(CC(=O)O)Nc2ccccc2SC1=O	8.66% [at 11.4 µM] (inactive)	
Cc1ccc(-c2nc3ncccn3c2NC(=O)C2CC2)cc1	-1.06% (inactive)	
Cn1c(=O)cc(OCC(=O)NCc2cccnc2)c2ccccc21	-25.4% (inactive)	
COc1ccc(N2CCN(C(=O)CSc3nnc4c5cc(C)ccc5n(C)c4n3)CC2)cc1	-16.3% (inactive)	
CN(C(=S)Nc1ccccc1F)C1(c2ccccc2Cl)CCCCC1=O (stereo unspecified)	-6.2% (inactive)	
Cc1nc2ccccn2c1/C(O)=C1\C(=O)C(=O)N(CCCn2ccnc2)C1c1ccncc1 (stereo unspecified)	0.65% (inactive)	
Cc1c(-c2ccc(F)cc2)nc(N)c(C#N)c1-c1cccs1	-11% (inactive)	
Cn1c(/C(C#N)=C(\O)c2ccc(S(=O)(=O)N3CCCCC3)cc2)nc2ccccc21	17.4% (inactive)	
N#CCSc1nc2cc(C(=O)N3CCCC3)ccc2c(=O)n1Cc1ccccc1	-16.5% (inactive)	
N#Cc1cccc(NC(=O)N2CCCC3(CCN(C(=O)c4csnn4)CC3)C2)c1	-2.2% (inactive)	
CCOC(=O)c1cnn(-c2ccccc2)c1-n1cccc1C(=O)C(=O)Nc1ccccc1C(F)(F)F	-17.5% (inactive)	
CCN(CC)S(=O)(=O)c1cc(C(=O)Nc2ccccc2C(=O)O)ccc1OC	0.338% (inactive)	
COC(=O)c1cc(NC(=O)CC2NC3CCCCC3NC2=O)cc(C(=O)OC)c1 (stereo unspecified)	10.9% (inactive)	

Structure (SMILES)	activity, negative = inhibition	AC50
CCCc1c(O)c2ccccc2n(-c2ccccc2)c1=O	1.37% (inactive)	
CC(=O)NN1C(=O)c2ccc(Oc3cccc([N+](=O)[O-])c3)cc2C1=O	-9.46% (inactive)	
COc1cc(OC)cc(C(=O)NCC(=O)OC2CCOC2=O)c1 (stereo unspecified)	-8.8% (inactive)	
COc1ccccc1-c1nc(NCc2ccccc2)c2ccccc2n1		1.58 µM (active)
COc1ccc2nc3oc(C(=O)NCc4cccs4)cc3cc2c1	-14% (inactive)	
O=C(N/N=C/C1CCCCC1)c1ccccn1	-25.7% (inactive)	
O=C1C2CCCN2C(c2ccccc2F)N1c1ccc(Cl)cc1 (stereo unspecified)	-25.3% (inactive)	
O=C(O)[C@@H]1[C@@H](C(=O)NCc2ccncc2)[C@@H]2C=C[C@@H]1O2	-9.91% [at 11.4 µM] (inactive)	
O=C1OCCC=C1[C@@H](O)CCc1ccccc1	-2.43% [at 11.4 µM] (inactive)	
Cc1ccc(C)c(NC(=O)NCc2ccc(Cl)cc2)c1		3.98 µM (active)
O=C(Nc1cc(Sc2ccccn2)cc([N+](=O)[O-])c1)c1ccc(Cl)cc1		8.91 µM (active)
COc1cc(/C=C2/C(=N)N3C=CSC3=NC2=O)ccc1OCCCOc1ccccc1C	7.61% (inactive)	
O=[n+]1c2c(n([O-])c3cc(F)c(F)cc31)CCCC2	3.89% (inactive)	
c1ccc(-c2cccc(N3CC[C@@]4(CCCNC4)C3)c2)cc1		10 µM (active)
CC1CN(C(=O)COc2ncnc3ccccc23)CC(C)O1 (stereo unspecified)	-0.13% (inactive)	
c1ccc2c(CN3CCN(Cc4c[nH]c5ccccc45)CC3)c[nH]c2c1		2.51 µM (active)
Cc1cc(N2C(=O)C(O)=C(C(=O)c3cccs3)C2c2cccc(O)c2)no1 (stereo unspecified)	-3.43% (inactive)	
Cn1cccc1C(=O)N1CCC2(CC1)CCN(c1ncccn1)CC2	-13.7% (inactive)	
O=C(N/N=C/c1ccccn1)c1ccc(Br)o1	11.8% (inactive)	
CC(=O)c1cccc(NC(=O)CSCc2ccccc2)c1		14.1 µM (active)
CCN1CCN(C(=O)CCc2nc3ccccc3c(=O)[nH]2)CC1	-4.78% (inactive)	
COc1ccc(-c2nnc(-c3ccc(OCC(C)C)cc3)o2)cc1	6.93% (inactive)	
